# Measured values reported in PubChem BioAssay (EPA / NIEHS).
# Calls of active or inactive are those of the source. The calls were made as follows: active = hit-call score of the fitted dose curve at least 0.9, where 1 is the maximum; inactive = score below 0.9.
# Experiments:
# [1] = read-out: C-C motif chemokine 2 (Homo sapiens) (UniProt P13500); experiment: BSK_KF3CT_MCP1: BioMAP Diversity Plus: KF3CT Assay for Monocyte Chemoattractant Protein 1 (MCP1/CCL2) Biomarker Activity (AID 2283073); settings: primary human keratinocytes with fibroblasts; actives raise or lower the signal
# Outline: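 Keratinocytes and foreskin fibroblasts were co-cultured, dosed with chemical, and sampled 24 h later. MCP-1 was quantified by ELISA, and the endpoint was analyzed with bidirectional fitting using DMSO as negative control.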
# [2] = read-out: Matrix Metallopeptidase 9 (MMP9), MMP9 (gene 4318); experiment: BSK_KF3CT_MMP9: BioMAP Diversity Plus: KF3CT Assay for Matrix Metallopeptidase 9 (MMP9) Biomarker Activity (AID 2283074); settings: primary human keratinocytes with fibroblasts; actives raise or lower the signal;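 as to AC50: MMP9 protein level quantified by ELISA in the co-culture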
# Outline: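 MMP-9 quantified by ELISA after 24 h chemical treatment of primary human skin keratinocyte/fibroblast co-cultures; gain or loss fitted against DMSO, with parallel SRB staining (0.1% SRB, 560 nm) for overt cytotoxicity.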
# [3] = read-out: urokinase plasminogen activator (uPA), PLAU (gene 5328); experiment: BSK_KF3CT_uPA: BioMAP Diversity Plus: KF3CT Assay for urokinase plasminogen activator (uPA) Biomarker Activity (AID 2283075); settings: primary human keratinocytes with fibroblasts; actives raise or lower the signal
# Outline: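 ELISA read-out of uPA 24 h after dosing human skin keratinocytes co-cultured with foreskin fibroblasts. Signal change fitted both ways relative to DMSO; sulforhodamine B on parallel cultures marks overt cytotoxicity.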
# CD40, CD40 (gene 958) = experiment: BSK_LPS_CD40: BioMAP Diversity Plus: LPS Assay for CD40 Biomarker Activity (AID 2283076); settings: primary human HUVEC with PBMC; actives raise or lower the signal
# Outline: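 CD40 signal, measured by ELISA, is fitted in both directions relative to DMSO vehicle. The system is an LPS-driven human vascular primary co-culture of endothelial cells and PBMC, sampled 24 h after compound addition.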
# [4] = read-out: E-selectin (Homo sapiens) (UniProt P16581); experiment: BSK_LPS_Eselectin: BioMAP Diversity Plus: LPS Assay for Eselectin Biomarker Activity (AID 2283077); settings: primary human HUVEC with PBMC; actives raise or lower the signal
# Outline: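 Signal of E-selectin, detected by ELISA, served as the endpoint; cells were umbilical vein endothelium with PBMC, read 24 h after treatment. DMSO defined baseline, and both increases and decreases were fitted.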
# [5] = read-out: Interleukin-8 (IL8), CXCL8 (gene 3576); experiment: BSK_LPS_IL8: BioMAP Diversity Plus: LPS Assay for Interleukin-8 (IL8) Biomarker Activity (AID 2283078); settings: primary human HUVEC with PBMC; actives raise or lower the signal
# Outline: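 Endothelial cells and PBMC from human donors are co-cultured, treated with chemicals and LPS, then assayed for IL-8 by ELISA after 24 h. Parallel SRB staining (0.1% SRB after 10% TCA fixation, 560 nm) flags cytotoxicity.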
# [6] = BSK_LPS_SRB: Viability Assessment in the BioMAP Diversity Plus: LPS Assay (AID 2283079); settings: primary human HUVEC with PBMC;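 also: total protein by sulforhodamine B absorbance as a cytotoxicity measure; measured one day after compound addition; fitted in both directions against DMSO so loss or gain of signal counts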
# Outline: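 Overt cytotoxicity was gauged by sulforhodamine B total-protein staining in a primary human vascular endothelial and mononuclear cell co-culture 24 h post-dosing. Activity was fitted in both directions relative to DMSO.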
# [7] = read-out: Interleukin-1 alpha (IL1a), IL1A (gene 3552); experiment: BSK_LPS_IL1a: BioMAP Diversity Plus: LPS Assay for Interleukin-1 alpha (IL1a) Biomarker Activity (AID 2283080); settings: primary human HUVEC with PBMC; actives raise or lower the signal
# Outline: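 Measured: IL-1 alpha via ELISA at 24 h in LPS-activated human umbilical vein endothelium–PBMC co-culture. Baseline: DMSO, bidirectional fitting.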
# [8] = read-out: Monocyte Chemoattractant Protein-1 (MCP1), CCL2 (gene 6347); experiment: BSK_LPS_MCP1: BioMAP Diversity Plus: LPS Assay for Monocyte Chemoattractant Protein-1 (MCP1) Biomarker Activity (AID 2283081); settings: primary human HUVEC with PBMC; actives raise or lower the signal;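 as to AC50: secreted MCP-1 protein quantified by ELISA in culture supernatant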
# Outline: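 LPS-stimulated HUVEC/PBMC co-culture; chemical, 24 h; MCP-1 by ELISA; bidirectional fit vs DMSO; cytotoxicity via SRB (0.1% stain, 10% TCA fix, 560 nm) in parallel wells.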
# [9] = BSK_LPS_PGE2: BioMAP Diversity Plus: LPS Assay for Prostaglandin E2 (PGE2) Biomarker Activity (AID 2283082); settings: primary human HUVEC with PBMC; actives raise or lower the signal;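 as to AC50: secreted prostaglandin E2 measured by ELISA in LPS-stimulated co-culture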
# Outline: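 Compounds were added to the LPS co-culture of endothelium and PBMC, and PGE2 was measured by ELISA after 24 h. Responses in either direction were fitted with DMSO as baseline.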
# Chain of E-selectin (Homo sapiens) (P16581 whole entry, looked up): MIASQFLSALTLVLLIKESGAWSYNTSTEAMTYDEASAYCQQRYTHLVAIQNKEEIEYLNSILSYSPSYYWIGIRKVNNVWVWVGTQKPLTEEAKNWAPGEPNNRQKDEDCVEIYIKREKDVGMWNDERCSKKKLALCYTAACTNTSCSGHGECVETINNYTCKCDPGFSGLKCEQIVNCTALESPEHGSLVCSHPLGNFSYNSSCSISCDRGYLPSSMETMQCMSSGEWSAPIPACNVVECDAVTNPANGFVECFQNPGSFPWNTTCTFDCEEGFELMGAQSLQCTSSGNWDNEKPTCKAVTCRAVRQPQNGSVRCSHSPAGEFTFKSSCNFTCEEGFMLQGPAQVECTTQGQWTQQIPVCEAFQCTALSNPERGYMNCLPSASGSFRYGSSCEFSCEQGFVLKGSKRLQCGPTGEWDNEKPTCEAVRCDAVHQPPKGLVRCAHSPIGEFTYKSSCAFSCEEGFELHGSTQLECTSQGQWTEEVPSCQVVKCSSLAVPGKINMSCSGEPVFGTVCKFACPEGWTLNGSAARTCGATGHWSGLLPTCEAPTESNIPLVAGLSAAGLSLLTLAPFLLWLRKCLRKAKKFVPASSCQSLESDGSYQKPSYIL
Compound,outcome [1],outcome [2],outcome [3],"outcome (CD40, CD40 (gene 958))",outcome [4],outcome [5],outcome [6],outcome [7],outcome [8],outcome [9],AC50 [1],AC50 [2],AC50 [3],"AC50 (CD40, CD40 (gene 958))",AC50 [4],AC50 [5],AC50 [6],AC50 [7],AC50 [8],AC50 [9]
N#Cc1ccc(N(CC(N)=O)CC(F)(F)F)cc1C(F)(F)F,inactive,inactive,inactive,inactive,inactive,inactive,inactive,inactive,inactive,inactive,–,–,–,–,–,–,–,–,–,–
CC(C)(c1ccccc1)c1ccc(O)cc1,–,–,–,–,–,–,–,–,–,–,34.8 µM (active),31.4 µM (active),31.5 µM (active),32.5 µM (active),36.7 µM (active),35.3 µM (active),33.1 µM (active),36.3 µM (active),35.2 µM (active),12.4 µM (active)
CCCN(CCC)N=O,inactive,inactive,inactive,inactive,inactive,inactive,inactive,inactive,inactive,inactive,–,–,–,–,–,–,–,–,–,–
CCOP(=S)(OCC)SCSC(C)(C)C,inactive,inactive,inactive,–,inactive,inactive,inactive,inactive,inactive,inactive,–,–,–,36.2 µM (active),–,–,–,–,–,–
Oc1ccc(Cl)cc1Cl,inactive,inactive,inactive,inactive,inactive,inactive,inactive,inactive,inactive,inactive,–,–,–,–,–,–,–,–,–,–
CCC(C)(CC)c1cc(NC(=O)c2c(OC)cccc2OC)on1,inactive,inactive,inactive,inactive,inactive,inactive,inactive,inactive,inactive,inactive,–,–,–,–,–,–,–,–,–,–
O=C(O)C(F)(F)C(F)(F)C(F)(F)C(F)(F)C(F)(F)F,inactive,inactive,inactive,inactive,inactive,inactive,inactive,inactive,inactive,inactive,–,–,–,–,–,–,–,–,–,–
O=S(=O)(O)C(F)(F)C(F)(F)C(F)(F)C(F)(F)F,inactive,inactive,inactive,inactive,inactive,inactive,inactive,inactive,inactive,inactive,–,–,–,–,–,–,–,–,–,–
